Screening data (PubChem BioAssay)
KCNH2 WT inh: qHTS for Inhibitors of KCHN2 3.1: Wildtype qHTS; Voltage-gated inwardly rectifying potassium channel KCNH2 (Homo sapiens), Q12809; U2OS, BacMam KCNH2, thallium flux FluxOr; stronger effect = lower value; activity change, % at 1.84 µM; 340,000 tested, 0.37% active; AID 720551, 2013;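 active = maximum activity change below -70%; inconclusive = maximum activity change between -70% and -50%; inactive = maximum activity change above -50%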
Target sequence (Q12809 whole entry, looked up): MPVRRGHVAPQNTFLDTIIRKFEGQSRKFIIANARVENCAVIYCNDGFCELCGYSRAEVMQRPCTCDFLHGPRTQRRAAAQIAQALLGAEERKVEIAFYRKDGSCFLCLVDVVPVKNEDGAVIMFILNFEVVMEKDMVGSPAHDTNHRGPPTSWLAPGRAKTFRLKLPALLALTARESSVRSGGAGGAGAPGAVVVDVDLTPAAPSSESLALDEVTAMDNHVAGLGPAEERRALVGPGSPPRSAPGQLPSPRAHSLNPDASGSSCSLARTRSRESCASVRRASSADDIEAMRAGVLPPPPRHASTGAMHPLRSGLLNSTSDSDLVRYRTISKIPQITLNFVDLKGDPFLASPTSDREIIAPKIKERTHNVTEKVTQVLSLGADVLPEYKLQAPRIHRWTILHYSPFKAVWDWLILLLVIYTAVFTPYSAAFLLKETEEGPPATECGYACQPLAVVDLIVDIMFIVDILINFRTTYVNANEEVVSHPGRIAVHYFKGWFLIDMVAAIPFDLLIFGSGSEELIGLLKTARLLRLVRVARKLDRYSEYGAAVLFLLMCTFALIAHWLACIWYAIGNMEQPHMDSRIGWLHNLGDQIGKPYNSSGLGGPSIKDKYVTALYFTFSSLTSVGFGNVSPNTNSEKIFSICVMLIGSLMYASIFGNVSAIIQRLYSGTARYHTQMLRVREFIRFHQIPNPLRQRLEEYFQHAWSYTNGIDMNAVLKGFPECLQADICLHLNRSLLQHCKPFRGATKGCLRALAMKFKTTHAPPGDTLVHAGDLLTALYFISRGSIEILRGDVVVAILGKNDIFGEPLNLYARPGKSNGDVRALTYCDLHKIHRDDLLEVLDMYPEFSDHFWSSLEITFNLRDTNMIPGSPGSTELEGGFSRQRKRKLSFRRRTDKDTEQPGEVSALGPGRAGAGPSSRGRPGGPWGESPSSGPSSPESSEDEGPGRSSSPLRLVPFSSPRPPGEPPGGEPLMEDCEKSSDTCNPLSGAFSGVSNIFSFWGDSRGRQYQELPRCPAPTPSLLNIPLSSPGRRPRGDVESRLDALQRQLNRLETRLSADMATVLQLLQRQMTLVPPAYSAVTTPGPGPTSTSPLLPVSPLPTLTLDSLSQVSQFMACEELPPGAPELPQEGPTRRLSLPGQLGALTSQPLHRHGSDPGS
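U2OS cells transduced with wild-type KCNH2 virus are loaded with FluxOr dye for 45 min, and thallium flux is measured in kinetic reads before and after stimulation buffer. Rate constants are normalized to DMSO controls.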
KCNH2 3.1 block: qHTS for Inhibitors of KCHN2 3.1: Mutant qHTS; Potassium voltage-gated channel subfamily H member 2, brain isoform KCNH2 3.1 (human); U2OS KCNH2 3.1, thallium flux FluxOr; stronger effect = lower value; activity change, % (tested at about 1.8 µM); 340,000 tested, 0.95% active;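 active = maximum activity change below -70%; inconclusive = maximum activity change from -70% to -50%; inactive = maximum activity change above -50%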;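 also: thallium influx rate constant from kinetic fluorescence after stimulation buffer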
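We transduce U2OS cells with the mutant 3.1 virus, culture them overnight, load FluxOr with Red40 quencher for 45 min, then add stimulation buffer and read kinetically for 2 min to derive a normalized rate constant.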
TRPV1 ag: HTS Assay for Compounds that Act as Agonists of the Vanilloid Receptor 1; Transient receptor potential cation channel subfamily V member 1 (Homo sapiens), Q8NER1; TRPV1-expressing cells, Fluo-8 calcium influx, agonist mode; activation, % at 8.33 µM; 320,000 tested, 0.19% active; AID 540275, 2011; in the data active = activation above about 80%; inconclusive = between about 30% and that limit
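Cells expressing TRPV1 were dye-loaded with Fluo-8 and read kinetically: 10 s baseline, 3 min after compound (agonist portion), then 2 min after EC20 capsaicin (allosteric enhancer portion). Calcium-bound dye fluorescence at 480/520 nm.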
TRPV1 potentiator: HTS Assay for Compounds that Act as Potentiators of the Vanilloid Receptor 1 | potentiation, % at 8.33 µM | TRPV1-expressing cells, Fluo-8 calcium influx, capsaicin EC20 potentiation | 320,000 tested, 0.02% active; in the data active = potentiation above about 80%; inconclusive = between about 30% and that limit
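Cells expressing TRPV1 were dye-loaded with Fluo-8 and read kinetically: 10 s baseline, 3 min after compound (agonist portion), then 2 min after EC20 capsaicin (allosteric enhancer portion). Calcium-bound dye fluorescence at 480/520 nm.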
A number is an active result; 0 = inactive; ? = inconclusive; - = no result given. Only some compounds are listed: those with a hit (about 1.3% of all), similar ones and a draw of the others.

SMILES	KCNH2 WT inh	KCNH2 3.1 block	TRPV1 ag	TRPV1 potentiator
COc1ccc(NC(=O)CC2SC(N3CCOCC3)=NC2=O)cc1OC (stereo unspecified)	0	0	0	0
Cc1ccc(NC(=O)CSc2nnc(COc3ccc(C#N)cc3)n2-c2ccccc2)cc1C	0	-70.6	0	0
O=C(c1cc([N+](=O)[O-])ccc1N1CCOCC1)N1CCN(c2ccc([N+](=O)[O-])cc2)CC1	-125	-106	0	0
Cc1ccc(-c2csc(N3CCC[C@@H]3C(=O)NCCn3c(-c4ccncc4)nc4ccccc43)n2)cc1	0	-105	?	0
O=C(Nc1ccc(Br)cc1)c1ccc2ncsc2c1	0	0	?	0
Cc1ccc(-n2ncc3c(=O)n(CC(=O)NCc4ccco4)cnc32)cc1	0	0	0	0
COC(=O)C1=C(C)N(Cc2ccccc2)C(=NCC2CC2)N[C@H]1c1ccc(Br)cc1	-	-	0	0
COc1ccc(NS(=O)(=O)c2c(C(=O)N3CCCCCC3)c(C)n(C)c2C)cc1	0	-74	0	0
Nc1ccc(/C=C/c2ccc3ncccc3c2)cc1	0	0	0	0
c1ccc2[nH]c(NCc3ccc4c(c3)OCO4)nc2c1	-125.9	0	0	0
Cc1ccc(C)c(NC(=O)CCC(=O)NNC(=S)Nc2ccccc2)c1	0	0	0	0
CN(C)S(=O)(=O)c1ccc(NC(=O)c2ccc3ncsc3c2)cc1	0	0	80	0
O=C(COC(=O)c1ccc([N+](=O)[O-])o1)NC1CCCc2ccccc21 (stereo unspecified)	0	0	-	-
CCOCCCN(C)C1CCN(C(=O)c2oc3ccccc3c2NC(=O)Cc2ccc([N+](=O)[O-])cc2)CC1	-102.3	-100.1	0	0
CC(C)c1onc(C(=O)Nc2ccc3c(c2)OCO3)c1[N+](=O)[O-]	0	0	?	0
COc1cc(OC)cc(C(=O)Nc2ccc(-c3nc4ccccc4o3)cc2)c1	0	-112	0	0
CC(=O)c1ccc(S(=O)(=O)N2CCCC(N(C)CCc3ccccc3)C2)cc1 (stereo unspecified)	?	-94	0	0
O=C1NC2(CCCCC2)OC12CCCCC2	0	0	-	-
COc1ccccc1C(=O)Nc1ccnn1C1CCN(CCC(C)c2ccc(C)o2)CC1 (stereo unspecified)	-104	-98	0	0
COc1ccc(CNCCC(c2ccc(OC(C)C)cc2)c2ccccc2OC)cc1 (stereo unspecified)	-	0	0	0
CCOc1ccc(CNc2ccc3c(c2)ncn3C(C)(C)C)cc1	0	-110	0	0
COC(=O)c1cc(NC(=O)COC(=O)CN2C(=O)C3CC=CCC3C2=O)cc(C(=O)OC)c1 (stereo unspecified)	0	0	0	0
O=C(c1ccccc1)c1ccc(OCCOCCN2CCN(Cc3ccccc3)CC2)cc1	-140	0	0	0
COc1ccc(C(=O)NCCS(=O)(=O)N(C)C2CCCCC2)cc1	0	0	0	0
COc1ccc(NC(=O)c2ccc3c(c2)N(C)CCS3)cc1	0	0	97	0
SMILES	KCNH2 WT inh	KCNH2 3.1 block	TRPV1 ag	TRPV1 potentiator
O=C(Cn1cncn1)NCCC(c1ccccc1)c1ccccc1	0	0	?	0
N#CC1(P(=O)(c2ccccc2)c2ccccc2)CCCC1	0	0	0	111
O=C(Cc1ccccc1)Nc1nc(-c2ccc(F)c(F)c2)cs1	0	0	?	0
CCc1nn(C(C)C(=O)NC2CCCCCC2)c(=O)c2cc3occc3n12 (stereo unspecified)	0	0	0	0
Cc1ccc(C(=O)CSc2nnc(COc3ccc(C#N)cc3)n2-c2ccccc2)cc1	0	0	0	0
COc1ccc(C(C)=O)cc1COC(=O)CCNS(=O)(=O)c1ccc(C(C)=O)cc1	0	0	0	0
O=C(Nc1c(C(=O)N2CCN(c3ccccn3)CC2)oc2ccccc12)c1ccc([N+](=O)[O-])cc1	?	-104.8	0	0
Cc1cccc(NC(=O)COC(=O)CN2C(=O)c3ccccc3C2=O)c1C	0	0	-	-
O=C(NCc1ccc(F)cc1)C1CCCN1S(=O)(=O)c1cccc2nsnc12 (stereo unspecified)	-250.6	0	0	0
O=[N+]([O-])c1ccc(Nc2nc(NC3CCCCC3)nc(N3CCCC3)n2)cc1	0	0	0	0
O=C(Cn1cncn1)NCCCc1ccccc1	-177	0	0	0
Cc1cc(NC(=O)c2cccc(Br)c2)no1	0	0	-	-
Cc1c(C(=O)NCCS(=O)(=O)N2CCN(c3ccccc3F)CC2)cccc1[N+](=O)[O-]	0	0	0	0
CC(C)NC(=O)c1ccc2c(=O)n(CC3CCCO3)c(=S)[nH]c2c1 (stereo unspecified)	0	0	0	143
Clc1ccc(CN2C3=NCCCN3c3ccccc32)cc1	0	?	0	0
Cc1cc(Br)ccc1NC(=O)CNC(=O)CN(C)Cc1nc2ccccc2c(=O)[nH]1	0	-99	0	0
COc1cccc(C(=O)Nc2ccc(-c3nc4ccccc4o3)c(O)c2)c1	0	0	0	0
CCC(=Nc1ccccc1)C1=C(O)CC(C)(C)CC1=O	-	-	0	105
O=C(NCc1ccccc1)C1CCN(S(=O)(=O)N2CCOCC2)CC1	0	0	0	0
O=S(=O)(NC1CCCCC1N1CCN(c2ccc(F)cc2)CC1)c1ccccc1 (stereo unspecified)	0	-81.1	0	0
CC1CCCCN1S(=O)(=O)c1ccc(C(=O)Nc2sccc2C(N)=O)cc1 (stereo unspecified)	0	-96	0	0
O=C1CCN(CCc2ccccc2)CCN1[C@H](COc1ccccc1)Cc1ccccc1	-257	-100	0	0
CC1CCN(c2nnc(-c3cccs3)c3ccccc23)CC1	0	-85	0	0
CC(C)(C)c1ccc(C(=O)N2CCC3(CC2)NCCc2[nH]cnc23)cc1	0	0	0	0
Cc1ccccc1NS(=O)(=O)c1ccc(C(=O)NCC2(N3CCOCC3)CCCCC2)cc1	0	0	-	-
CC(C)(OC(=O)c1ccc(F)cc1)c1cc2ccccc2c(=O)o1	0	0	?	0
CCOC(=O)c1cccc(Nc2ncnc3ccc(C)cc23)c1	0	-84.7	?	0
OC(CN1C2=NCCCN2c2ccccc21)c1ccc(Cl)cc1 (stereo unspecified)	0	-74.4	-	-
O=C(CNC(=O)OCc1ccccc1)Nc1ccc(F)cc1	0	0	?	0
